# Screening results (PubChem)
# The entries come from a sample that favours hits as a whole.
# NPR1 antag – human Npr1 receptor antagonism. AID 1347048. Potency, µM (series often up to 46.3 µM), for the others: at the top dose activity change, negative = inhibition, actives largely listed as inhibitors. 76,000 compounds, 1.6% hits. HEK293 hNpr1 GloSensor cGMP, ANP-stimulated luminescence; further: on the % scale 0 is the no-effect control and ±100 the full control effect; nearly all actives have a fitted effect of over 60% in size
#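 Compound pre-incubated 30 min at room temperature on GloSensor-loaded HEK293 cells stably carrying hNpr1 and the pGS-40F cGMP biosensor. Stimulation uses hNppA at 0.1 nM final; luminescence is taken at baseline and 20 min post-agonist.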
# GPT2 inh – inhibitors of human GPT2 alanine aminotransferase. Q8TD30. Potency, µM (top dose mostly 57.7 µM), inactives show at the highest dose activity change, negative = inhibition, most hits filed as inhibitors. Recombinant GPT2, coupled pyruvate oxidase/HRP Amplex Red fluorescence. 100,000 compounds, 0.25% hits. AID 1671188; active means well fitted inhibition curve with a large enough effect; inconclusive means small, poorly fitted or top-dose-only effect; further: on the % scale 0 is the no-effect control and ±100 the full control effect; nearly all actives have a fitted effect of over 60% in size
# Target sequence (Q8TD30 whole entry, looked up): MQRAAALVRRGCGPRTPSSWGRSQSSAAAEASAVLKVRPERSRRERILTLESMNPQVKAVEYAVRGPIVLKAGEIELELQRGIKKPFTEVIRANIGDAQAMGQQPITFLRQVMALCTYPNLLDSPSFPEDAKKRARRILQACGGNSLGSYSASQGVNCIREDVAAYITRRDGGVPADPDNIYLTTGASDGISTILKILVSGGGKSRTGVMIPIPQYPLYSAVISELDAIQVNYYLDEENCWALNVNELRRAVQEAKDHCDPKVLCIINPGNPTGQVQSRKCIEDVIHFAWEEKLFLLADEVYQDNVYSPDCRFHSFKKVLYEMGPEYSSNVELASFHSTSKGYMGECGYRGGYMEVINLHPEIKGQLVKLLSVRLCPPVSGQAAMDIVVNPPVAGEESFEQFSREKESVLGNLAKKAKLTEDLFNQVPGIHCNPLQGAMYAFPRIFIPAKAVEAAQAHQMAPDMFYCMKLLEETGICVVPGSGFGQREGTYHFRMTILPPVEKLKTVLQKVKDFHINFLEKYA
#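 Recombinant GPT2 (10ng/uL) with 250uM a-KG and 2mM L-alanine, 30 min at room temperature, in HEPES pH 7.5 buffer. Pyruvate detected by pyruvate oxidase/HRP/Amplex Red fluorescence after 30 min in the dark; AOA (50uM) as positive control.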
# Npr1 antag conf – confirmation of human Npr1 natriuretic peptide receptor antagonists | shares compounds with NPR1 antag | HEK293 hNpr1 cGMP GloSensor luminescence, ANP-stimulated | Potency, µM (doses to about 57.6 µM), for inactives: at the top dose activity change, negative = inhibition, actives largely listed as inhibitors | 1,400 compounds, 76% hits | AID 1347044; further: nearly all actives have a fitted effect of over 70% in size
# NPR2 antag – antagonizes human Npr2, subtype selectivity check | 1,400 compounds, 67% hits | AID 1347046 | shares compounds with NPR1 antag | HEK293 hNpr2 GloSensor cGMP luminescence, CNP-stimulated | Potency, µM (series often up to 57.6 µM), without a hit: at the top dose activity change, negative = inhibition, hits mostly inhibitors; further: nearly all actives have a fitted effect of over 70% in size
# FLuc counter – FLuc enzyme inhibition, Npr1 counter-screen; Potency, µM (highest dose often 57.6 µM), for the others: top-dose activity change, negative = inhibition, usual class: inhibitors; AID 1347047; purified FLuc enzyme, luminescence, Km substrate; shares compounds with NPR1 antag; 1,400 compounds, 0.7% hits; active means well fitted inhibition curve with a large enough effect; inconclusive means small, poorly fitted or top-dose-only effect; further: 0% is about no effect
# GloSensor cGMP – control cell line activity, Npr1 antagonist counter-screen; shares compounds with NPR1 antag; HEK293 GloSensor cGMP, SNP-stimulated, luminescence; Potency, µM (titrated, usually from 57.6 µM), without a hit: top-dose activity change, negative = inhibition, most hits filed as inhibitors; 1,400 compounds, 69% hits; further: on the % scale 0 is the no-effect control and ±100 the full control effect; nearly all actives have a fitted effect of over 70% in size
# Starred values were filed as active, the others as inactive; i = inactive; ? = inconclusive; . = no result given; [ ] = another dose, or the depositor's remark. Unless noted, the call rests on the fitted dose curve. Potency means the concentration at half of the fitted maximal effect.
SMILES,NPR1 antag,GPT2 inh,Npr1 antag conf,NPR2 antag,FLuc counter,GloSensor cGMP
COc1ccc2ccc(OCc3nc(C(=O)N4CCCC(C(N)=O)C4)co3)cc2c1 (stereo not drawn),11µM*,-6%,14µM*,19µM*,-19%,11µM*
O=C(c1ccccc1)N1CCN(C(=O)c2nnn3c2COC(c2ccc(Cl)cc2)C3)CC1 (stereo not drawn),-16%,i,.,.,.,.
O=C(Nc1ccc(Cl)cc1)c1nc2c(o1)CCN(Cc1ccc3c(c1)CCO3)CC2,5µM*,?,6.3µM*,11µM*,2%[86.2 µM],8.9µM*
c1ccc(CNC[C@H]2Cn3c(-c4ccccc4)cnc3CO2)cc1,-13%[70.6 µM],-36%[88.5 µM],.,.,.,.
COc1ccc(-c2nn(-c3ccc(F)cc3)c(OC(C)=O)c2-c2ccc(NC(C)=O)cc2)cc1OC,-16%,?,.,.,.,.
Cn1cc(-c2ccc3c(n2)CN(Cc2ccc(C(F)(F)F)cc2)C(=O)CO3)cn1,-16%[70.6 µM],-27%[88.5 µM],.,.,.,.
CC(=O)Nc1ccc(C(=O)N2CCC3(CC2)N=C(c2ccc(Br)cc2)NO3)cc1,13µM*,i,19µM*,15µM*,-4%,15µM*
O=C(NCc1ccncc1)c1nc2c(o1)CCN(Cc1ccc3[nH]ccc3c1)CC2,?,i,.,.,.,.
Cc1nn2c(c1-c1cccnc1N1CCOCC1)N(C(=O)c1cc3ccccc3n1C)CCC2,5%,-15%,.,.,.,.
Cc1ccccc1CN1CCc2nc(C(=O)NCc3ccncc3)oc2CC1,22µM*,i,31µM*,31µM*,-2%[86.2 µM],25µM*
CN1C[C@@H](NC(=O)COc2ccccc2)C[C@H]1c1nc(-c2cccnc2)no1,1%[70.6 µM],2%[88.5 µM],.,.,.,.
CCc1nccn1CC(=O)NC(C)c1cnn(-c2ccccc2C)c1C (stereo not drawn),11µM*,-22%,?,?,-2%,?
O=C(Nc1ccc(F)cc1)c1ccc2cc[nH]c2n1,.,2%[88.5 µM],25µM*,31µM*,0.89µM*,25µM*
O=C1c2cnc(-c3ccsc3)nc2OCCN1CC1CC1,-12%[70.6 µM],?,.,.,.,.
COc1ccc(CN2C(=O)COC[C@H]2C(=O)NCc2cc(F)ccc2F)c(OC)c1,.,i,.,.,.,.
CCCCOc1ccc(C(=O)N2CCC(Cc3nc(-c4ccccc4)no3)CC2)cc1,10µM*,i,17µM*,14µM*,4%,12µM*
CCCCCC(=O)N[C@H]1C[C@@H](Cc2cc(COc3ccccc3)on2)C1(C)C,?,-46%[88.5 µM],.,.,.,.
Cc1ccc(C2=NC3(CCN(C(=O)c4cccc5[nH]ccc45)CC3)ON2)cc1,-18%,i,.,.,.,.
COc1ccc(-c2cn3c(n2)CO[C@@H](CNS(=O)(=O)c2ccc(C)cc2)C3)cc1,28µM*,-54%[88.5 µM],31µM*,31µM*,?,28µM*
Cc1ccccc1CN1Cc2nc(Nc3ccccc3)ccc2OCC1=O,-21%[70.6 µM],i,.,.,.,.
O=C(Nc1cccc(Br)c1)C1CCN(c2cc(C(F)(F)F)ncn2)CC1,11µM*,i,22µM*,22µM*,-1%,24µM*
CCNC(=O)[C@@H]1C[C@H](N)CN1S(=O)(=O)c1ccc2ccccc2c1,11%,2%,.,.,.,.
Cc1cc(C(=O)Nc2cccc(-c3nnc4n3CCCC4)c2)n[nH]1,?,i,?,?,-16%,?
O=C1N(C2CCCCC2)C[C@H]2CN(Cc3ccc(C(F)(F)F)cc3)CCN12,13µM*,i,16µM*,20µM*,-14%[86.2 µM],16µM*
CC1=C[C@@H](CN2CCN(c3ncccn3)CC2)[C@H](C(C)C)C[C@H]1Cc1nnc(-c2ccccc2F)o1,-21%,1%,?,?,-2%,27µM*
SMILES,NPR1 antag,GPT2 inh,Npr1 antag conf,NPR2 antag,FLuc counter,GloSensor cGMP
O=C(NC1CCCC1)O[C@H]1COCCN(c2nc3ccccc3o2)C1,-1%[70.6 µM],i,.,.,.,.
COc1ccc2ccc(OCc3nc(C(=O)N(C)CC(C)O)co3)cc2c1 (stereo not drawn),?,-29%,.,.,.,.
CCOc1ccc(CN2CCC3(CC2)Cc2ccccc2CNC3=O)cc1,.,i,.,.,.,.
COc1ccccc1C(=O)N1CC(Oc2ccc(-c3nc(-c4ccccc4)no3)cc2)C1,11µM*,i,24µM*,24µM*,-25%,22µM*
CC1=C(C(=O)Nc2ccccc2)C(c2ccc(F)cc2)N2C(CC(=O)NCC(C)C)=CSC2=N1 (stereo not drawn),?,i,.,.,.,.
COc1ccc(-c2noc([C@@H]3C[C@H](NS(=O)(=O)c4ccc(C)cc4)CN3C)n2)cc1,-25%[70.6 µM],i,.,.,.,.
O=C(NCC1CC1)c1nc2c(o1)CCN(Cc1ccc(F)cc1F)CC2,25µM*,-1%[88.5 µM],22µM*,22µM*,-1%[86.2 µM],20µM*
O=C(CCc1ccccc1)N1CCC(Cc2nc(-c3ccc(F)cc3)no2)CC1,5µM*,-9%,6.1µM*,7.7µM*,1%,5.4µM*
O=C(Cc1ccc(F)cc1)N1CCC2(CC1)CC(N(Cc1ccccc1)C1CC1)CCO2 (stereo not drawn),?,i,.,.,.,.
COc1cccc(NC(=O)c2cnc3c(c2)N(C(=O)Cc2ccccc2OC)CCC3)c1,-2%[70.6 µM],-20%[88.5 µM],.,.,.,.
CN1CCN(C(=O)C2CCCCN2Cc2ccc(-c3cccs3)cc2)CC1 (stereo not drawn),.,i,.,.,.,.
Cc1cccc2c1nc1n2[C@@H](CNS(=O)(=O)c2ccccc2)COC1,?,0%[88.5 µM],.,.,.,.
CC(C)C(=O)N1CCC(Oc2cnc3c(ccn3-c3cncnc3)c2)CC1,0%[70.6 µM],1%[88.5 µM],.,.,.,.
O=C(Nc1cccnc1)c1ccnc(-c2nnc3ccc(Nc4ccccc4)nn23)c1,-15%[70.6 µM],i,.,.,.,.
COc1ccccc1OCCNC(=O)[C@@H]1COCC(=O)N1Cc1ccc(F)cc1,0%,-15%,.,.,.,.
COc1cc(CNCc2nnn3c2CN(Cc2ccccc2C#N)C(=O)CC3)cc(OC)c1,0%,-3%,.,.,.,.
Cc1ccc(OCC(=O)N2CCC(Cc3nc(-c4ccc(F)cc4)no3)CC2)cc1,7.9µM*,i,11µM*,12µM*,-4%,9.7µM*
Cc1cccc(C(=O)N2CCN(C(=O)c3nnn4c3COC(c3ccc(Cl)cc3)C4)CC2)c1 (stereo not drawn),-14%,-10%,.,.,.,.
CCc1cc(=O)n(CC(=O)N2CCN(c3ccccc3OC)CC2)c(-c2ccccc2)n1,-19%,i,?,-24%,2%,-3%
Cn1cccc1C(=O)N1CCCC(n2cc(-c3nc(-c4ccccc4)no3)nn2)C1 (stereo not drawn),?,4%,.,.,.,.
CCc1ccc(NC(=O)c2cc3n(n2)CC(c2ccc(Cl)cc2)OC3)cc1 (stereo not drawn),11µM*,i,22µM*,?,-19%,?
